Laboratory results taken from PubChem BioAssay AID1159580 (chemical genetic matrix, 2015).
The campaign covered roughly 5,500 compounds. About 2,000 (36%) were called active. Another 18% or so got no clear call; they are omitted. Cut-off read from the data, not from the text of the source: active = normalized growth mostly below about 0.91 (no sharp cut-off); inconclusive = no clear call, values can overlap the other calls; inactive = mostly above about 0.92. Some of the results follow.

Experiment: chemical genetic growth profiling, strain panel (AID 1159580);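 note: tested at 20 µM; growth read once vehicle control cultures reached saturation at 30 °C; 1 = growth at the plate median or of vehicle wells; lower values mean less growth of the strain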
Conditions: S. cerevisiae deletion strains, growth OD

Measured: normalized growth

OC(COc1ccc(F)cc1)(c1ccc(Cl)cc1)c1ccc(Cl)cc1
inactive: locus YAR019C, strain CDC15, stronger effect = lower value 0.991 | locus YBL105C, strain PKC1, stronger effect = lower value 0.985 | locus YBR135W, strain CKS1, stronger effect = lower value 0.984 | locus YBR136W, strain MEC1, stronger effect = lower value 1 | locus YBR160W, strain CDC28, stronger effect = lower value 0.982 | locus YDL017W, strain CDC7, stronger effect = lower value 0.988 | locus YDL028C, strain MPS1, stronger effect = lower value 0.985 | locus YDL101C, strain DUN1, stronger effect = lower value 0.974 | locus YDL108W, strain KIN28, stronger effect = lower value 0.978 | locus YDL132W, strain cdc53, stronger effect = lower value 0.987 | locus YDL214C, strain PRR2, stronger effect = lower value 0.985 | locus YDR052C, strain DBF4, stronger effect = lower value 0.989 | locus YDR054C, strain cdc34, stronger effect = lower value 0.993 | locus YDR226W, strain ADK1, stronger effect = lower value 0.983 | locus YDR477W, strain SNF1, stronger effect = lower value 0.996 | locus YER123W, strain YCK3, stronger effect = lower value 0.96 | locus YER133W, strain GLC7, stronger effect = lower value 0.987 | locus YFL009W, strain cdc4, stronger effect = lower value 0.993 | locus YFL029C, strain CAK1, stronger effect = lower value 0.988 | locus YFR003C, strain YPI1, stronger effect = lower value 0.989 | locus YFR019W, strain FAB1, stronger effect = lower value 1 | locus YFR028C, strain CDC14, stronger effect = lower value 0.986 | locus YGR040W, strain KSS1, stronger effect = lower value 0.981 | locus YGR052W, strain FMP48, stronger effect = lower value 1.08 | locus YGR092W, strain DBF2, stronger effect = lower value 0.962 | locus YHR030C, strain SLT2, stronger effect = lower value 1.07 | locus YHR079C, strain IRE1, stronger effect = lower value 1.08 | locus YHR082C, strain KSP1, stronger effect = lower value 1.07 | locus YHR205W, strain SCH9, stronger effect = lower value 0.964 | locus YIL147C, strain SLN1, stronger effect = lower value 0.98 | locus YJL095W, strain BCK1, stronger effect = lower value 1.08 | locus YJL128C, strain PBS2, stronger effect = lower value 0.939 | locus YJL157C, strain FAR1, stronger effect = lower value 0.988 | locus YJR016C, strain ILV3, stronger effect = lower value 0.984 | locus YJR066W, strain TOR1 (second series), stronger effect = lower value 0.971 | locus YJR066W, strain TOR1, stronger effect = lower value 1.12 | locus YKL048C, strain ELM1, stronger effect = lower value 0.984 | locus YKL067W, strain YNK1, stronger effect = lower value 0.988 | locus YKL101W, strain HSL1, stronger effect = lower value 0.98 | locus YKL193C, strain SDS22, stronger effect = lower value 0.991 | locus YKL203C, strain TOR2, stronger effect = lower value 1.08 | locus YLR113W, strain HOG1, stronger effect = lower value 0.957 | locus YLR133W, strain CKI1, stronger effect = lower value 0.989 | locus YLR403W, strain SFP1, stronger effect = lower value 1 | locus YML070W, strain DAK1, stronger effect = lower value 0.99 | locus YMR001C, strain CDC5, stronger effect = lower value 0.984 | locus YMR205C, strain PFK2 (second series), stronger effect = lower value 0.995 | locus YMR277W, strain FCP1, stronger effect = lower value 0.992 | locus YNL006W, strain LST8, stronger effect = lower value 0.998 | locus YNL020C, strain ARK1, stronger effect = lower value 0.988 | locus YNL161W, strain CBK1, stronger effect = lower value 0.988 | locus YNL183C, strain NPR1, stronger effect = lower value 1.09 | locus YNL207W, strain RIO2, stronger effect = lower value 0.997 | locus YNL222W, strain SSU72, stronger effect = lower value 0.991 | locus YNL307C, strain MCK1 (second series), stronger effect = lower value 0.981 | locus YOL078W, strain AVO1, stronger effect = lower value 0.994 | locus YOL136C, strain PFK27, stronger effect = lower value 0.966 | locus YOR061W, strain CKA2, stronger effect = lower value 0.988 | locus YOR119C, strain RIO1, stronger effect = lower value 1.02 | locus YOR231W, strain MKK1, stronger effect = lower value 1.06 | locus YOR329C, strain SCD5, stronger effect = lower value 0.984 | locus YPL031C, strain PHO85, stronger effect = lower value 0.981 | locus YPL153C, strain RAD53, stronger effect = lower value 0.984 | locus YPL204W, strain HRR25, stronger effect = lower value 0.986 | locus YPL209C, strain IPL1, stronger effect = lower value 0.992 | locus YPL256C, strain CLN2, stronger effect = lower value 1.07 | locus YPR025C, strain CCL1, stronger effect = lower value 0.992 | locus YPR106W, strain ISR1, stronger effect = lower value 0.983 | locus YPR111W, strain DBF20, stronger effect = lower value 0.984 | strain NNK1, stronger effect = lower value 0.992 | strain TSCII, stronger effect = lower value 0.991
